About 2,000 (36%) of roughly 5,500 compounds were called active. About 18% were inconclusive and are not listed. Cut-off read from the data, not from the text of the source: active = normalized growth mostly below about 0.91 (no sharp cut-off); inconclusive = no clear call, values can overlap the other calls; inactive = mostly above about 0.92. The list shows a part of the results.
Assay: chemical genetic growth profiling, strain panel (AID 1159580);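 note: tested at 20 µM; growth read once vehicle control cultures reached saturation at 30 °C; 1 = growth at the plate median or of vehicle wells; lower values mean less growth of the strain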
Settings: growth OD

Measured: normalized growth

C#CCCCCCCCCCCCC(O)CC(O)CO (configuration not stated)
active: S. cerevisiae deletion strains, locus YLR113W, strain HOG1, active compounds read low 0.832 | S. cerevisiae deletion strains, locus YNL183C, strain NPR1, active compounds read low 0.774 | S. cerevisiae deletion strains, locus YOR231W, strain MKK1, active compounds read low 0.851
inactive: S. cerevisiae deletion strains, locus YJR075W, strain HOC1, active compounds read low 0.987 | S. cerevisiae deletion strains, locus YKL009W, strain mrt4, active compounds read low 1 | S. cerevisiae deletion strains, locus YKL068W, active compounds read low 1.01 | S. cerevisiae deletion strains, locus YKL085W, strain MDH1 (second series), active compounds read low 1.01 | S. cerevisiae deletion strains, locus YKL085W, strain MDH1, active compounds read low 1.01 | S. cerevisiae deletion strains, locus YKL160W, strain elf1, active compounds read low 0.97 | S. cerevisiae deletion strains, locus YKL190W, strain CNB1, active compounds read low 0.999 | S. cerevisiae deletion strains, locus YKR001C, strain vps1, active compounds read low 1 | S. cerevisiae deletion strains, locus YKR026C, strain gcn3, active compounds read low 0.982 | S. cerevisiae deletion strains, locus YKR091W, strain srl3, active compounds read low 0.979 | S. cerevisiae deletion strains, locus YLL001W, strain dnm1, active compounds read low 0.961 | S. cerevisiae deletion strains, locus YLL026W, active compounds read low 0.993 | S. cerevisiae deletion strains, locus YLL041C, strain sdh2, active compounds read low 0.986 | S. cerevisiae deletion strains, locus YLR027C, strain aat2, active compounds read low 0.986 | S. cerevisiae deletion strains, locus YLR039C, strain RIC1, active compounds read low 1.08 | S. cerevisiae deletion strains, locus YLR058C, strain SHM2, active compounds read low 1 | S. cerevisiae deletion strains, locus YLR102C, strain apc9, active compounds read low 1.01 | S. cerevisiae deletion strains, locus YLR221C, strain rsa3, active compounds read low 0.974 | S. cerevisiae deletion strains, locus YLR258W, strain gsy2, active compounds read low 0.99 | S. cerevisiae deletion strains, locus YLR262C, strain YPT6 (second series), active compounds read low 0.966 | S. cerevisiae deletion strains, locus YLR262C, strain YPT6, active compounds read low 1.07 | S. cerevisiae deletion strains, locus YLR268W, strain sec22, active compounds read low 1 | S. cerevisiae deletion strains, locus YLR320W, strain mms22, active compounds read low 0.946 | S. cerevisiae deletion strains, locus YLR330W, strain CHS5, active compounds read low 0.99 | S. cerevisiae deletion strains, locus YLR342W, strain FKS1 (second series), active compounds read low 0.975 | S. cerevisiae deletion strains, locus YLR342W, strain FKS1, active compounds read low 0.985 | S. cerevisiae deletion strains, locus YLR357W, strain rsc2, active compounds read low 0.954 | S. cerevisiae deletion strains, locus YLR370C, strain arc18, active compounds read low 0.985 | S. cerevisiae deletion strains, locus YLR371W, strain rom2, active compounds read low 1.01 | S. cerevisiae deletion strains, locus YLR384C, strain iki3, active compounds read low 0.98 | S. cerevisiae deletion strains, locus YLR418C, strain cdc73, active compounds read low 1.02 | S. cerevisiae deletion strains, locus YML016C, strain PPZ1, active compounds read low 1 | S. cerevisiae deletion strains, locus YML032C, strain rad52, active compounds read low 1.02 | S. cerevisiae deletion strains, locus YML120C, strain ndi1, active compounds read low 0.986 | S. cerevisiae deletion strains, locus YML124C, strain tub3, active compounds read low 1.01 | S. cerevisiae deletion strains, locus YMR058W, strain fet3, active compounds read low 0.991 | S. cerevisiae deletion strains, locus YMR078C, strain ctf18, active compounds read low 1 | S. cerevisiae deletion strains, locus YMR125W, strain sto1, active compounds read low 0.967 | S. cerevisiae deletion strains, locus YMR129W, active compounds read low 0.988 | S. cerevisiae deletion strains, locus YMR205C, strain PFK2, active compounds read low 0.962 | S. cerevisiae deletion strains, locus YMR223W, strain ubp8, active compounds read low 1.01 | S. cerevisiae deletion strains, locus YMR231W, strain pep5, active compounds read low 0.974 | S. cerevisiae deletion strains, locus YMR263W, strain SAP30, active compounds read low 1 | S. cerevisiae deletion strains, locus YMR307W, strain GAS1, active compounds read low 1.19 | S. cerevisiae deletion strains, locus YNL067W, strain RPL9B, active compounds read low 0.987 | S. cerevisiae deletion strains, locus YNL071W, strain lat1, active compounds read low 0.988 | S. cerevisiae deletion strains, locus YNL128W, strain TEP1, active compounds read low 1.01 | S. cerevisiae deletion strains, locus YNL153C, strain GIM3, active compounds read low 1 | S. cerevisiae deletion strains, locus YNL209W, strain ssb2, active compounds read low 0.996 | S. cerevisiae deletion strains, locus YNL233W, strain BNI4, active compounds read low 0.991 | S. cerevisiae deletion strains, locus YNL248C, strain rpa49, active compounds read low 0.97 | S. cerevisiae deletion strains, locus YNL250W, strain rad50, active compounds read low 1.03 | S. cerevisiae deletion strains, locus YNL271C, strain bni1, active compounds read low 1.02 | S. cerevisiae deletion strains, locus YNL298W, strain CLA4, active compounds read low 1.01 | S. cerevisiae deletion strains, locus YNL307C, strain MCK1, active compounds read low 0.98 | S. cerevisiae deletion strains, locus YNL322C, strain KRE1 (second series), active compounds read low 0.978 | S. cerevisiae deletion strains, locus YNL322C, strain KRE1, active compounds read low 1 | S. cerevisiae deletion strains, locus YNR049C, strain mso1, active compounds read low 0.992 | S. cerevisiae deletion strains, locus YNR052C, strain pop2, active compounds read low 1.01 | S. cerevisiae deletion strains, locus YOL006C, strain TOP1, active compounds read low 0.96 | S. cerevisiae deletion strains, locus YOL012C, strain htz1 0.976 | S. cerevisiae deletion strains, locus YOL147C, strain pex11, active compounds read low 1 | S. cerevisiae deletion strains, locus YOR001W, strain rrp6, active compounds read low 0.998 | S. cerevisiae deletion strains, locus YOR061W, strain CKA2, active compounds read low 0.921 | S. cerevisiae deletion strains, locus YOR069W, strain VPS5, active compounds read low 1 | S. cerevisiae deletion strains, locus YOR070C, strain gyp1, active compounds read low 0.977 | S. cerevisiae deletion strains, locus YOR080W, strain dia2, active compounds read low 0.994 | S. cerevisiae deletion strains, locus YOR083W, strain WHI5, active compounds read low 0.95 | S. cerevisiae deletion strains, locus YOR106W, strain vam3, active compounds read low 0.977 | S. cerevisiae deletion strains, locus YOR136W, strain idh2, active compounds read low 0.998 | S. cerevisiae deletion strains, locus YOR144C, strain elg1, active compounds read low 1.01 | S. cerevisiae deletion strains, locus YOR184W, strain ser1, active compounds read low 1.01 | S. cerevisiae deletion strains, locus YOR265W, strain rbl2, active compounds read low 0.99 | S. cerevisiae deletion strains, locus YOR270C, strain vph1, active compounds read low 0.944 | S. cerevisiae deletion strains, locus YOR290C, strain snf2, active compounds read low 0.948 | S. cerevisiae deletion strains, locus YOR316C, strain cot1, active compounds read low 1.01 | S. cerevisiae deletion strains, locus YPL051W, strain arl3, active compounds read low 0.989 | S. cerevisiae deletion strains, locus YPL055C, strain LGE1, active compounds read low 0.994 | S. cerevisiae deletion strains, locus YPL078C, strain atp4, active compounds read low 0.981 | S. cerevisiae deletion strains, locus YPL106C, strain sse1, active compounds read low 0.981 | S. cerevisiae deletion strains, locus YPL240C, strain hsp82, active compounds read low 0.998 | S. cerevisiae deletion strains, locus YPL241C, strain CIN2, active compounds read low 1 | S. cerevisiae deletion strains, locus YPL256C, strain CLN2, active compounds read low 0.881 | S. cerevisiae deletion strains, locus YPR119W, strain clb2, active compounds read low 1.01 | S. cerevisiae deletion strains, locus YPR141C, strain kar3, active compounds read low 1.04 | S. cerevisiae deletion strains, locus YPR163C, strain tif3, active compounds read low 0.997 | S. cerevisiae deletion strains, locus YPR167C, strain met16, active compounds read low 1.01 | S. cerevisiae deletion strains, strain wtn01, active compounds read low 1.01 | S. cerevisiae strains, strain wild type, active compounds read low 0.992

Reference: PubChem BioAssay AID1159580 (chemical genetic matrix, 2015)
